# Test results reported in PubChem BioAssay AID2116 (The Scripps Research Institute Molecular Screening Center, 2009).
# Calls of active or inactive are those of the source. The rule behind the calls is not given here.
# System: HEK Patch Clamp Assay
# Assay: TRPML3 and TRPML2 channel agonists, cell-based, patch clamp, Fura-2 profiling panel (AID 2116)
# Details: HEK293 cells expressing TRPML3-YFP; patch clamp current at -80 mV
SMILES,current density [nA/pF],outcome
Cc1ccc(S(=O)(=O)Nc2ccccc2-c2ccccc2)cc1,-0.003,inactive; no effect on six other TRP channels
O=S(=O)(NC1CCCCC1N1CCOCC1)c1ccc(Cl)cc1 (stereo not given),-0.003,inactive; no effect on six other TRP channels
Cc1ccc(N2CCN(S(=O)(=O)N3CCCCC3)CC2)c(C)c1,-0.007,inactive; no effect on six other TRP channels
O=S(=O)(Nc1ccccc1N1CCCCC1)c1ccc(Cl)s1,-0.004,inactive; no effect on six other TRP channels
O=S(=O)(Nc1ccccc1N1CCOCC1)c1ccc(Cl)s1,-0.005,inactive; no effect on six other TRP channels
